The values below come from PubChem BioAssay (NCI).

Structures are written as SMILES. About 79,000 compounds went through this panel and 15% of them were active in at least one assay; those are over-represented in the sample as a whole. A number with no mark means an inactive call. Calls of active or inactive are those of the source. Rule as the data show it: active = growth inhibition above about 70%; inactive = the rest.

Experiment [1] can be described thus: NCI Yeast Anticancer Drug Screen. Data for the rad50 strain (AID 155).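 Also: 0% = growth of vehicle-only cultures of the same strain.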 Conditions: S. cerevisiae rad50 strain growth inhibition, active compounds read high. A digest of the protocol:
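Genetically altered yeast (DNA repair pathway); compound treatment; growth inhibition vs vehicle ctrl.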

Experiment [2] is described as follows: NCI Yeast Anticancer Drug Screen. Data for the mec2-1 strain (AID 157). The note with it: S. cerevisiae mec2-1 strain, active compounds read high. The essentials: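 Readout is yeast growth inhibition, normalised to vehicle-treated controls, in the mec2-1 strain exposed to compound.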
Experiment [3] can be described thus: NCI Yeast Anticancer Drug Screen. Data for the sgs1 mgt1 strain (AID 161).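 Also: 0% = growth of cultures given vehicle only.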 Conditions: S. cerevisiae sgs1 mgt1 strain, active compounds read high. The essentials: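 This yeast growth screen uses a strain with defined DNA-repair lesions; compound-treated growth is compared with vehicle-treated growth.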
A short description of experiment [4]: NCI Yeast Anticancer Drug Screen. Data for the cln2 rad14 strain (AID 165).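 Also: 0% = growth equal to vehicle treated cultures.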 The note with it: S. cerevisiae cln2 rad14 strain, active compounds read high. A digest of the protocol:
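Relative to vehicle controls, growth inhibition of compound-treated cln2 rad14 yeast was recorded.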

A short description of experiment [5]: NCI Yeast Anticancer Drug Screen. Data for the bub3 strain (AID 167). The note with it: S. cerevisiae bub3 mutant strain, active compounds read high. The essentials:
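Yeast carrying a defined mutation is treated with each compound, and growth is compared with that of vehicle-exposed cells to give inhibition.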

Experiment [6] can be described thus: NCI Yeast Anticancer Drug Screen. Data for the mlh1 rad18 strain (AID 175). Conditions: S. cerevisiae mlh1 rad18 strain growth inhibition, active compounds read high. The essentials:
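Test agents were incubated with a yeast strain of defined genotype (DNA damage repair defect). Inhibition of growth was derived by comparison with vehicle-exposed cultures.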

The mark [7] stands for this setting: at 5.0 µM (retest, dose inferred, filed as 0.5).
The mark [8] stands for this setting: at 50.0 µM (retest, dose inferred, filed as 5.0).

Regarding `c1ccc2c(c1)CCN2CCc1c[nH]c2ccccc12`, the growth inhibition in experiment [1] (setting [7]) was 0%; in experiment [1] (setting [8]) it was 12%; in experiment [1] (at 50.0 µM), 89.6% (active); in experiment [2] (setting [7]) it was -5%; in experiment [2] (setting [8]) it was -12%; in experiment [2] (at 50.0 µM) it was 91.8% (active). The growth inhibition in experiment [3] (setting [7]) is -10%; in experiment [3] (setting [8]), 3%; in experiment [3] (at 50.0 µM), 89.8% (active); in experiment [4] (setting [7]), 23%; in experiment [4] (setting [8]), 31%; in experiment [4] (at 50.0 µM), 89.8% (active). Besides, the growth inhibition was -26% in experiment [5] (setting [7]); 43% in experiment [5] (setting [8]); 89.3% (active) in experiment [5] (at 50.0 µM); -14% in experiment [6] (setting [7]); 21% in experiment [6] (setting [8]); 88.5% (active) in experiment [6] (at 50.0 µM).

`CC1CCC2(OC1)OC1CC3C4CCC5CC(OC6OC(COC7OC(CO)C(O)C(O)C7O)C(OC7OC(C)C(O)C(O)C7O)C(O)C6OC6OC(CO)C(O)C(O)C6O)CCC5(C)C4CCC3(C)C1C2C` (stereo not given): the growth inhibition is 0% in experiment [1] (setting [7]); 99% (active) in experiment [1] (setting [8]); 99.2% (active) in experiment [1] (at 50.0 µM); -1% in experiment [2] (setting [7]); 100% (active) in experiment [2] (setting [8]); 99.8% (active) in experiment [2] (at 50.0 µM). Further, the growth inhibition in experiment [3] (setting [7]) is 16%; in experiment [3] (setting [8]), 97% (active); in experiment [3] (at 50.0 µM) it was 99.8% (active); in experiment [4] (setting [7]), -2%; in experiment [4] (setting [8]), 99% (active); in experiment [4] (at 50.0 µM), 99.5% (active). The growth inhibition is 15% in experiment [5] (setting [7]); 100% (active) in experiment [5] (setting [8]); 99.6% (active) in experiment [5] (at 50.0 µM); 2% in experiment [6] (setting [7]); 100% (active) in experiment [6] (setting [8]); 99.7% (active) in experiment [6] (at 50.0 µM).

In the case of `CC(=O)OC1SC(C)(C)n2c1nc1ccccc1c2=O` (stereo not given), the growth inhibition in experiment [1] (setting [7]) was 1%; in experiment [1] (setting [8]) it was 56%; in experiment [1] (at 50.0 µM) it was 44.1%; in experiment [2] (setting [7]) it was -5%; in experiment [2] (setting [8]) it was 53%; in experiment [2] (at 50.0 µM), 23.7%. In addition, the growth inhibition in experiment [3] (setting [7]) is 6%; in experiment [3] (setting [8]), 51%; in experiment [3] (at 50.0 µM) it was 41%; in experiment [4] (setting [7]), -8%; in experiment [4] (setting [8]), 43%; in experiment [4] (at 50.0 µM), 69.4%. Also, the growth inhibition is 1% in experiment [5] (setting [7]); 39% in experiment [5] (setting [8]); 18.8% in experiment [5] (at 50.0 µM); 2% in experiment [6] (setting [7]); 50% in experiment [6] (setting [8]); 72% (active) in experiment [6] (at 50.0 µM).

In the case of `N#Cc1ccc([N+](=O)[O-])cc1C#N`, the growth inhibition in experiment [1] (setting [7]) was -155%; in experiment [1] (setting [8]), 97% (active); in experiment [1] (at 50.0 µM), 99.2% (active); in experiment [2] (setting [7]) it was -46%; in experiment [2] (setting [8]), 97% (active); in experiment [2] (at 50.0 µM) it was 99.8% (active). In addition, the growth inhibition is -56% in experiment [3] (setting [7]); 98% (active) in experiment [3] (setting [8]); 99.6% (active) in experiment [3] (at 50.0 µM); -50% in experiment [4] (setting [7]); 96% (active) in experiment [4] (setting [8]); 97.6% (active) in experiment [4] (at 50.0 µM). The growth inhibition in experiment [5] (setting [7]) was -66%; in experiment [5] (setting [8]), 98% (active); in experiment [5] (at 50.0 µM) it was 97.6% (active); in experiment [6] (setting [7]) it was -135%; in experiment [6] (setting [8]), 98% (active); in experiment [6] (at 50.0 µM), 99.5% (active).

Regarding `N#CC1=C(N)OC(/C=C/c2ccccc2)=C(C#N)C1c1ccccc1` (stereo not given), the growth inhibition in experiment [1] (setting [7]) was 33%; in experiment [1] (setting [8]), 81% (active); in experiment [1] (at 50.0 µM) it was 90.2% (active); in experiment [2] (setting [7]), 25%; in experiment [2] (setting [8]), 81% (active); in experiment [2] (at 50.0 µM), 76.3% (active). The growth inhibition in experiment [3] (setting [7]) was 30%; in experiment [3] (setting [8]), 91% (active); in experiment [3] (at 50.0 µM) it was 93.6% (active); in experiment [4] (setting [7]), 33%; in experiment [4] (setting [8]) it was 86% (active); in experiment [4] (at 50.0 µM), 101% (active). Besides, the growth inhibition in experiment [5] (setting [7]) is 23%; in experiment [5] (setting [8]), 81% (active); in experiment [5] (at 50.0 µM), 75% (active); in experiment [6] (setting [7]), 19%; in experiment [6] (setting [8]) it was 86% (active); in experiment [6] (at 50.0 µM), 88.3% (active).

`O=C(CNC(=O)Nc1ccc(NC(=O)NCC(=O)Nc2ccc(C3=NCCN3)cc2)cc1)Nc1ccc(C2=NCCN2)cc1`: the growth inhibition in experiment [1] (setting [7]) is 3%; in experiment [1] (setting [8]), -2%; in experiment [1] (at 50.0 µM), 98.2% (active); in experiment [2] (setting [7]), -16%; in experiment [2] (setting [8]), -3%; in experiment [2] (at 50.0 µM), 88.4% (active). Moreover, the growth inhibition in experiment [3] (setting [7]) was 2%; in experiment [3] (setting [8]) it was -3%; in experiment [3] (at 50.0 µM), 98.8% (active); in experiment [4] (setting [7]) it was 5%; in experiment [4] (setting [8]), 5%; in experiment [4] (at 50.0 µM), 30.7%. The growth inhibition was 0% in experiment [5] (setting [7]); -5% in experiment [5] (setting [8]); 96.4% (active) in experiment [5] (at 50.0 µM); 4% in experiment [6] (setting [7]); 20% in experiment [6] (setting [8]); 95.2% (active) in experiment [6] (at 50.0 µM).

For the compound `O=C(O)COc1ccccc1C(=O)O`, the growth inhibition is 0% in experiment [1] (setting [7]); -3% in experiment [1] (setting [8]); 4.55% in experiment [1] (at 50.0 µM); -2% in experiment [2] (setting [7]); -3% in experiment [2] (setting [8]); 29.4% in experiment [2] (at 50.0 µM). Further, the growth inhibition in experiment [3] (setting [7]) is 1%; in experiment [3] (setting [8]), 0%; in experiment [3] (at 50.0 µM) it was -1.95%; in experiment [4] (setting [7]) it was -2%; in experiment [4] (setting [8]), 2%; in experiment [4] (at 50.0 µM), 23.8%. In addition, the growth inhibition in experiment [5] (setting [7]) is -5%; in experiment [5] (setting [8]) it was -5%; in experiment [5] (at 50.0 µM), 11.6%; in experiment [6] (setting [7]) it was 1%; in experiment [6] (setting [8]), -1%; in experiment [6] (at 50.0 µM) it was 5.7%.

For the compound `O=C1c2ccccc2C(=O)N1C(=NCc1ccccc1)c1ccccc1`, the growth inhibition in experiment [1] (setting [7]) is 7%; in experiment [1] (setting [8]), 70% (active); in experiment [1] (at 50.0 µM) it was 64.2%; in experiment [2] (setting [7]), 2%; in experiment [2] (setting [8]) it was 68%; in experiment [2] (at 50.0 µM), 63.4%. Moreover, the growth inhibition in experiment [3] (setting [7]) is 4%; in experiment [3] (setting [8]) it was 42%; in experiment [3] (at 50.0 µM), 64%; in experiment [4] (setting [7]), 3%; in experiment [4] (setting [8]) it was 64%; in experiment [4] (at 50.0 µM), 5.55%. Further, the growth inhibition in experiment [5] (setting [7]) is -3%; in experiment [5] (setting [8]), 66%; in experiment [5] (at 50.0 µM) it was 55.2%; in experiment [6] (setting [7]), 4%; in experiment [6] (setting [8]), 78% (active); in experiment [6] (at 50.0 µM), 83.2% (active).

Regarding `CC1C/C(=N\N(C)C)C(C#N)(C#N)C1(C#N)C#N` (stereo not given), the growth inhibition was 30% in experiment [1] (setting [7]); 99% (active) in experiment [1] (setting [8]); 81% (active) in experiment [1] (at 50.0 µM); 45% in experiment [2] (setting [7]); 99% (active) in experiment [2] (setting [8]); 81.1% (active) in experiment [2] (at 50.0 µM). Moreover, the growth inhibition was 26% in experiment [3] (setting [7]); 97% (active) in experiment [3] (setting [8]); 66.5% in experiment [3] (at 50.0 µM); 27% in experiment [4] (setting [7]); 79% (active) in experiment [4] (setting [8]); 37.8% in experiment [4] (at 50.0 µM). Besides, the growth inhibition in experiment [5] (setting [7]) is 47%; in experiment [5] (setting [8]), 99% (active); in experiment [5] (at 50.0 µM) it was 62.2%; in experiment [6] (setting [7]), 59%; in experiment [6] (setting [8]), 99% (active); in experiment [6] (at 50.0 µM), 92% (active).

`COc1ccc(C(=O)C(c2ccc(OC)cc2)C2(O)C(=O)Nc3c(C)cc(Cl)cc32)cc1` (stereo not given): the growth inhibition was 21% in experiment [1] (setting [7]); 21% in experiment [1] (setting [8]); -25.1% in experiment [1] (at 50.0 µM); -15% in experiment [2] (setting [7]); -15% in experiment [2] (setting [8]); 89% (active) in experiment [2] (at 50.0 µM). In addition, the growth inhibition was -9% in experiment [3] (setting [7]); -9% in experiment [3] (setting [8]); 87.8% (active) in experiment [3] (at 50.0 µM); 3% in experiment [4] (setting [7]); 3% in experiment [4] (setting [8]); 69.7% in experiment [4] (at 50.0 µM). The growth inhibition is -3% in experiment [5] (setting [7]); -3% in experiment [5] (setting [8]); 89.8% (active) in experiment [5] (at 50.0 µM); -2% in experiment [6] (setting [7]); -2% in experiment [6] (setting [8]); 38.7% in experiment [6] (at 50.0 µM).
